Several values for one entry are separate records, joined by “and”; a condition that tells them apart may be missing. Equal entries are not always repeated. Inconclusive results are not listed. Entries that show only a call come without a potency. Some compounds were tested as several samples or in several runs, with calls that do not always agree. Activity calls are given as the source filed them. The call rests on the fitted dose curve; in most records, active means well fitted curve in the direction sought with a large enough effect in the repeat runs; inconclusive means weak or mixed curves; inactive means no such curve, though single readings can be large; an effect the other way counts as inactive or inconclusive.
How the values were obtained:
[1] = qHTS RealTime-Glo MT Cell Viability Assay in HepG2 cells - 40 hour (AID 1224870); further: nearly all actives have a fitted effect of over 50% in size; further: potency means the concentration at half of the fitted maximal effect
Procedure, shortened: (§1)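 HepG2 cells mixed with RealTime-Glo MT reagents (NanoLuc plus cell-permeant prosubstrate) were seeded at 600 cells/well, incubated 5 h at 37 C/5% CO2, then pinned with compounds in DMSO; nonlytic luminescence tracked viability during 40 h treatment.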

[2] = A CellTox Green Cytotoxicity Assay to monitor cytotoxicity in HEK293 cells - 40 hour (AID 1224871); further: nearly all actives have a fitted effect of over 45% in size; further: potency means the concentration at half of the fitted maximal effect
Procedure, shortened: (§2)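 Homogeneous no-lysis format: HEK293 cell suspension mixed with CellTox Green reagent, seeded, incubated 5 h at 37 C/5% CO2, then dosed by pintool with compound in DMSO.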

[3] = qHTS RealTime-Glo MT Cell Viability Assay in HEK293 cells - 16 hour (AID 1224872); further: nearly all actives have a fitted effect of over 50% in size; further: potency means the concentration at half of the fitted maximal effect
Procedure, shortened: (§3)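 Viability tracked continuously by luminescence as live cells reduce a prosubstrate for NanoLuc; HEK293 cells preincubated 5 h, compound-treated at 37 C, and read at 0, 8, 16, 24, 32 and 40 h.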

[4] = qHTS RealTime-Glo MT Cell Viability Assay in HepG2 cells - 8 hour (AID 1224873); further: nearly all actives have a fitted effect of over 55% in size
Procedure, shortened: as §1

[5] = qHTS RealTime-Glo MT Cell Viability Assay in HEK293 cells - 40 hour (AID 1224874); details: RealTime-Glo luminescence; max response: stronger effect = lower value; further: nearly all actives have a fitted effect of over 50% in size
Procedure, shortened: (§4)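 Measured as luminescence from the same continuously cultured HEK293 wells at successive time points (0, 8, 16, 24, 32, 40 h) after compound addition. Reagent present from seeding; dosing at 5 h; incubation 37 C.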

[6] = A CellTox Green Cytotoxicity Assay to monitor cytotoxicity in HEK293 cells - 24 hour (AID 1224875); further: series mostly up to about 77 µM; nearly all actives have a fitted effect of over 45% in size
Procedure, shortened: as §2

[7] = qHTS RealTime-Glo MT Cell Viability Assay in HepG2 cells - 32 hour (AID 1224877); further: nearly all actives have a fitted effect of over 55% in size; further: potency means the concentration at half of the fitted maximal effect
Procedure, shortened: (§5)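 Viability was tracked continuously by NanoLuc luminescence from prosubstrate reduced by living HepG2 cells, at successive time points over 40 h of compound exposure. Cells with reagent were preincubated 5 h at 37 °C before compound addition.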

[8] = A CellTox Green Cytotoxicity Assay to monitor cytotoxicity in HepG2 cells - 24 hour (AID 1224878); further: nearly all actives have a fitted effect of over 45% in size; further: potency means the concentration at half of the fitted maximal effect
Procedure, shortened: (§6)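 Fluorescent DNA-binding dye, 600 HepG2 cells/well, 5 h preincubation then compound in DMSO; same plates read at 0–40 h, 37 C.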

[9] = A CellTox Green Cytotoxicity Assay to monitor cytotoxicity in HepG2 cells - 40 hour (AID 1224879); further: nearly all actives have a fitted effect of over 40% in size; further: potency means the concentration at half of the fitted maximal effect
Procedure, shortened: as §6

[10] = qHTS RealTime-Glo MT Cell Viability Assay in HEK293 cells - 0 hour (AID 1224880); further: top concentration of the series differs between compounds; nearly all actives have a fitted effect of over 45% in size
Procedure, shortened: as §4

[11] = A CellTox Green Cytotoxicity Assay to monitor cytotoxicity in HEK293 cells - 32 hour (AID 1224881); further: nearly all actives have a fitted effect of over 40% in size; further: potency means the concentration at half of the fitted maximal effect
Procedure, shortened: as §2

[12] = A CellTox Green Cytotoxicity Assay to monitor cytotoxicity in HepG2 cells - 0 hour (AID 1224882); further: nearly all actives have a fitted effect of over 35% in size
Procedure, shortened: as §6

[13] = A CellTox Green Cytotoxicity Assay to monitor cytotoxicity in HepG2 cells - 32 hour (AID 1224883); further: nearly all actives have a fitted effect of over 50% in size; further: potency means the concentration at half of the fitted maximal effect
Procedure, shortened: as §6

[14] = A CellTox Green Cytotoxicity Assay to monitor cytotoxicity in HEK293 cells - 8 hour (AID 1224884); further: nearly all actives have a fitted effect of over 35% in size; further: potency means the concentration at half of the fitted maximal effect
Procedure, shortened: as §2

[15] = qHTS RealTime-Glo MT Cell Viability Assay in HepG2 cells - 16 hour (AID 1224885); further: nearly all actives have a fitted effect of over 50% in size
Procedure, shortened: as §5

[16] = qHTS RealTime-Glo MT Cell Viability Assay in HEK293 cells - 24 hour (AID 1224886); further: nearly all actives have a fitted effect of over 50% in size; further: potency means the concentration at half of the fitted maximal effect
Procedure, shortened: as §3

[17] = A CellTox Green Cytotoxicity Assay to monitor cytotoxicity in HEK293 cells - 16 hour (AID 1224888); further: nearly all actives have a fitted effect of over 35% in size
Procedure, shortened: as §2

[18] = qHTS RealTime-Glo MT Cell Viability Assay in HepG2 cells - 0 hour (AID 1224889); further: nearly all actives have a fitted effect of over 50% in size
Procedure, shortened: as §5

[19] = A CellTox Green Cytotoxicity Assay to monitor cytotoxicity in HepG2 cells - 16 hour (AID 1224876); further: nearly all actives have a fitted effect of over 45% in size; further: potency means the concentration at half of the fitted maximal effect
Procedure, shortened: as §6

[20] = qHTS RealTime-Glo MT Cell Viability Assay in HEK293 cells - 8 hour (AID 1224887); further: nearly all actives have a fitted effect of over 50% in size; further: potency means the concentration at half of the fitted maximal effect
Procedure, shortened: as §4

Clc1nc(Cl)c(Cl)c(Cl)c1Cl
Potency [1]: inactive | Potency [2]: 43.9 µM (active) and inactive | Potency [3]: inactive | Potency [4]: inactive | max response [5]: 1.46% (inactive) and 24.5% (inactive) | Potency [6]: inactive | Potency [7]: inactive | Potency [8]: inactive | Potency [9]: inactive | Potency [10]: inactive | Potency [11]: inactive | Potency [12]: inactive | Potency [13]: inactive | Potency [14]: inactive | Potency [15]: inactive | Potency [16]: inactive | Potency [17]: inactive | Potency [18]: inactive

CC1=CCC(C(C)(C)O)CC1 (stereo not drawn)
Potency [1]: inactive | Potency [2]: inactive | Potency [3]: inactive | Potency [4]: inactive | Potency [6]: inactive | Potency [19]: inactive and 19.5 µM (active) | Potency [7]: inactive | Potency [9]: inactive and 21.9 µM (active) | Potency [10]: inactive | Potency [11]: inactive | Potency [12]: inactive | Potency [13]: inactive and 21.9 µM (active) | Potency [14]: inactive and 17.4 µM (active) | Potency [15]: inactive | Potency [16]: inactive | Potency [20]: inactive | Potency [17]: inactive | Potency [18]: inactive

O=C(c1ccc(OCCN2CCCCC2)cc1)c1c(-c2ccc(O)cc2)sc2cc(O)ccc12
Potency [1]: 54.9 µM (active) and inactive | Potency [2]: 55 µM (active) and 54.9 µM (active) | Potency [3]: 19.5 µM (active) and 21.9 µM (active) | Potency [4]: inactive | Potency [19]: inactive | Potency [7]: 55 µM (active) and 54.9 µM (active) and inactive | Potency [8]: 55 µM (active) and 54.9 µM (active) | Potency [9]: 49 µM (active) and 26.8 µM (active) | Potency [10]: inactive | Potency [11]: 54.9 µM (active) and inactive | Potency [12]: inactive | Potency [13]: 49 µM (active) and 54.9 µM (active) | Potency [14]: inactive | Potency [15]: inactive | Potency [16]: 19.5 µM (active) | Potency [20]: 21.9 µM (active) | Potency [18]: inactive

Source: PubChem BioAssay (Tox21)
